Screening results: PubChem, National Center for Advancing Translational Sciences (NCATS)
The full list was thinned out, with hits kept by preference.
NS1 inh = blocks influenza NS1 protein function; Potency, µM (highest dose often 46.1 µM), inactives show top-dose activity, positive = more growth; 270,000 compounds, 0.4% hits; AID 2326; calls by dose curve; also: potency is read from the fitted curve at half-maximal effect; actives are rising curves; nearly all actives have a fitted effect of over 50% in size
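Growth recovery, yeast-based: influenza A NS1 expressed in S. cerevisiae causes slow growth, and suppressors are detected by OD600. The parent strain without NS1 is used as positive control.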
SARS PLpro yeast = inhibitors of SARS-CoV papain-like protease in yeast; 330,000 compounds, 0.19% hits; S. cerevisiae expressing SARS-CoV PLpro, growth rescue; Potency, µM (highest dose often 32.9 µM), inactives show at the top dose activity, positive = growth rescue, hits mostly activators; AID 485353; calls by dose curve; also: potency is read from the fitted curve at half-maximal effect; 0% is about no effect; nearly all actives have a fitted effect of over 55% in size
Tb PYK inh = T. brucei pyruvate kinase inhibition | Q57TT1 | TbPYK enzyme, Kinase-Glo Plus ATP luminescence, 45 min | Potency, µM (doses to about 76.8 µM), without a hit: top-dose activity, negative = inhibition, usual class: inhibitors | 410,000 compounds, 0.12% hits | AID 624173; also: potency is read from the fitted curve at half-maximal effect; % is scaled to controls: 0 for no effect and ±100 for the full control effect; nearly all actives have a fitted effect of over 50% in size
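Assay buffer: 50 mM TEA pH 7.2, 100 mM KCl, 10 mM MgCl2, 0.05% BSA, 0.01% Tween-20. Pyruvate kinase from T. brucei plus substrate met compound, then ADP (130 uM final). Luminescence was read post 45 min RT.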
Cycloheximide cs = counter-screen for Shiga toxin inhibitors: cycloheximide protein synthesis inhibition; cell reporter, cycloheximide protein synthesis inhibition counterscreen; max response, %; 300,000 compounds, 12% hits; in the data active = max response mostly above about 13%, no sharp cut-off; inactive = mostly below about 14%; also: read at 38.3 µM for the half of the compounds with a filed dose; 0% is about no effect
Shiga inhibitor = inhibitors of Shiga toxin in Vero cells | AID 2315 | Vero cells, Shiga toxin protein synthesis inhibition reporter | 290,000 compounds, 9.2% hits | inhibition, % at 38.7 µM; in the data active = inhibition mostly above about 28%, no sharp cut-off; inactive = mostly below about 43%; also: 0% is about no effect
LmPK inh = inhibitors of Leishmania mexicana pyruvate kinase; Q27686; purified LmPK, Kinase-Glo ATP luminescence, 1 h; Potency, µM (series often up to 57.5 µM), for the others: at the top dose activity change, negative = inhibition, usual class: inhibitors; 290,000 compounds, 0.37% hits; AID 1721; also: potency is read from the fitted curve at half-maximal effect; % is scaled to controls: 0 for no effect and ±100 for the full control effect
Target sequence (Q27686 whole entry, looked up): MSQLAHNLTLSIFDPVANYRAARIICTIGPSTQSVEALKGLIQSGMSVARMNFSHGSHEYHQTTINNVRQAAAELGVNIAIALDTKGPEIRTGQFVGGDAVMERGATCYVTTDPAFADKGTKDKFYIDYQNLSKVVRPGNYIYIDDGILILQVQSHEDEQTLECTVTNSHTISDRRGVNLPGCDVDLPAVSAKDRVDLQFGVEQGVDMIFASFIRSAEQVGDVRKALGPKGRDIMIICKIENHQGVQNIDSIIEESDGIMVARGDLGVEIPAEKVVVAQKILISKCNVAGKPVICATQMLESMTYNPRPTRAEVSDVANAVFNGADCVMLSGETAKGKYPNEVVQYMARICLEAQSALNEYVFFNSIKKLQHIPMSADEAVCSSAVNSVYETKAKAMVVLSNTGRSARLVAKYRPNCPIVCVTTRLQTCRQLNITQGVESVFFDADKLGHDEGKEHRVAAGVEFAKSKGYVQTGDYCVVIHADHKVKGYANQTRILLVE
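0.1 nM LmPK, 0.5 mM PEP, 0.1 mM ADP; 50 mM imidazole pH 7.2, 7 mM MgCl2, 50 mM KCl; 1 h RT. Kinase-Glo luminescence readout, normalized to no-enzyme (full inhibition) and uninhibited wells.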
The depositor's hits bear a star; x = no result shown. Unless noted, calls follow the shape of the dose curve; as a rule, active = well fitted curve in the direction sought with a large enough effect; inconclusive = small, poorly fitted or top-dose-only effect, or another doubt; inactive = no such curve, though single readings can be large; an effect the other way counts as inactive or inconclusive.

SMILES	NS1 inh	SARS PLpro yeast	Tb PYK inh	Cycloheximide cs	Shiga inhibitor	LmPK inh
CCOC(=O)C1CCN(C(=O)C2CCCN2S(=O)(=O)c2ccc(Cl)cc2)CC1 (stereo not drawn)	3%	-3%	-5%	-2	-13	4%
COc1ccc(NC(=O)CSc2n[nH]c(-c3ccccc3)n2)cc1S(N)(=O)=O	x	7%	-3%	x	x	x
CC(=O)N1CCCC1c1nc2ccccc2n1Cc1cccc(Cl)c1 (stereo not drawn)	x	x	-7%	x	x	x
O=C(Nc1cccc(NC(=O)c2sc3ccccc3c2Cl)c1)c1ccco1	-1%	-1%	-9%	40*	69*	4%
CC(C)n1nccc1N(Cc1ccc(Br)cc1)S(=O)(=O)c1ccccc1	-70%	-12%	1%	-5	11	-4%
O=C(COc1ccc(Cl)cc1)Nc1ccccc1Cl	-27%	0%	0%	49*	76*	1%
C=CCc1ccc(OCc2ccc(C(=O)O)o2)c(OC)c1	5%	0%	-3%	56*	87*	2%
O=C(Nc1ccc2ccccc2c1)C(=O)C1C(=O)Nc2ccccc21 (stereo not drawn)	1%	-1%	x	32*	66*	-2%
O=C(Nc1ccc(F)cc1)c1ccc(Cn2cnnn2)cc1	x	3%	8%	16*	32	-11%
COC(=O)C1(C)Nc2ccccc2C(=O)N1c1ccccc1OC (stereo not drawn)	-9%	-4%	-16%	-2	-8	-1%
CN(C)c1ccc(Nc2cc(Cl)ncn2)cc1	6%	3%	-5%	42*	x	5%
Cc1cccc(C(=O)Nc2cccc(OCc3cc(=O)n4ccccc4n3)c2)c1	x	x	-4%	x	x	x
CCCCC(=O)Nc1nnc(S(=O)(=O)N(CC)c2cc(C)cc(C)c2)s1	x	x	1%	x	x	x
COc1cccc(OC)c1C(=O)Nc1cccc(C(C)=O)c1	4%	0%	1%	-1	1	3%
CC1(C)CC(=O)c2sc(NS(=O)(=O)c3ccc(Cl)cc3)nc2C1	13%	0%	-23%	-9	0	0%
CCOc1cc(/C=N/Nc2nc(=O)[nH]nc2C)ccc1O	x	0%	-2%	43*	71*	-12%
O=C(CSc1ccc(-c2ccccn2)nn1)N1CCc2ccccc21	x	2%	2%	19	42*	2%
CCCCOc1ccccc1C(=O)Nc1nonc1-c1ccccc1	x	x	10%	x	x	x
